# Reference: PMC7862700, “An all-to-all approach to the identification of sequence-specific readers for epigenetic DNA modifications on cytosine”
# Experiments:
# Test in all cases: DAPPL (digital affinity profiling via proximity ligation, sequencing); 10 mM Tris-HCl pH 7.5, 50 mM NaCl, 1 mM DTT, 4% glycerol, room temperature, 30 min; GST-TFs on glutathione beads, 16-mer random dsDNA library, 0.1% formaldehyde crosslink after washing; high values mean tight binding
# [1] = molecular target: T1, FEV (Homo sapiens, UniProt Q99581 1-238); conditions: protein: recombinant; tags: N-terminal GST; dsDNA, one strand shown
# T1 sequence: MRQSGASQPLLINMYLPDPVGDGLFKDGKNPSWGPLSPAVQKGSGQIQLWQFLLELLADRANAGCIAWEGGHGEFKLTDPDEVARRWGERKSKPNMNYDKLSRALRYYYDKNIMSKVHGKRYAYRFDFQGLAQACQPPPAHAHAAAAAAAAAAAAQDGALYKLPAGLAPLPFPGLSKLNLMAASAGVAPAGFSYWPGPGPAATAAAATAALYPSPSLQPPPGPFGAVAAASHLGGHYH
# Procedure, shortened: (§1)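 The binding signal reported is, for every hexamer, its read frequency for a factor over its read frequency for the tag-only sample. Reads came from pools of yeast-expressed, GST-fused human transcription factors on glutathione beads, barcoded with DNA and mixed with that sample, which were incubated with 200 nmole of a random double-stranded 16-mer DNA library in Tris/NaCl/DTT/glycerol buffer at room temperature for 30 min. After washing, the pools were crosslinked with 0.1% formaldehyde, proximity-ligated with BsaI/T4 ligase for 1 h at 37 °C, PCR-amplified and sequenced on an Illumina NextSeq500.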
# [2] = molecular target: ETV5 (Homo sapiens, UniProt P41161 1-510); conditions: protein: recombinant; tags: N-terminal GST; dsDNA, one strand shown
# Procedure, shortened: as §1
# [3] = molecular target: HSF1 (Homo sapiens, UniProt Q00613 1-529); conditions: protein: recombinant; tags: N-terminal GST; chain copies: 3; dsDNA, one strand shown
# Procedure, shortened: as §1
# [4] = molecular target: T2, SPIC (Homo sapiens, UniProt Q8N5J4 1-248); conditions: protein: recombinant; tags: N-terminal GST; dsDNA, one strand shown
# T2 sequence: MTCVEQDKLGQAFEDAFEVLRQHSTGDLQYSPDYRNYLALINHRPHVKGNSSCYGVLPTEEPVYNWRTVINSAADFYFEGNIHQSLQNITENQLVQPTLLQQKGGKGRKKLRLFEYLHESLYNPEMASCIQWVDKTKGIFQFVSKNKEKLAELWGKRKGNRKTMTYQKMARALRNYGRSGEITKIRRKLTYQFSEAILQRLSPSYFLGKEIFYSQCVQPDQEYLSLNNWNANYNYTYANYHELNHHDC
# Procedure, shortened: as §1
# [5] = molecular target: ELF4 (Homo sapiens, UniProt Q99607 1-663); conditions: protein: recombinant; tags: N-terminal GST; dsDNA, one strand shown
# Procedure, shortened: as §1
# [6] = molecular target: T3, ELK4 (Homo sapiens, UniProt P28324-2 1-405); conditions: protein: recombinant; tags: N-terminal GST; dsDNA, one strand shown
# T3 sequence: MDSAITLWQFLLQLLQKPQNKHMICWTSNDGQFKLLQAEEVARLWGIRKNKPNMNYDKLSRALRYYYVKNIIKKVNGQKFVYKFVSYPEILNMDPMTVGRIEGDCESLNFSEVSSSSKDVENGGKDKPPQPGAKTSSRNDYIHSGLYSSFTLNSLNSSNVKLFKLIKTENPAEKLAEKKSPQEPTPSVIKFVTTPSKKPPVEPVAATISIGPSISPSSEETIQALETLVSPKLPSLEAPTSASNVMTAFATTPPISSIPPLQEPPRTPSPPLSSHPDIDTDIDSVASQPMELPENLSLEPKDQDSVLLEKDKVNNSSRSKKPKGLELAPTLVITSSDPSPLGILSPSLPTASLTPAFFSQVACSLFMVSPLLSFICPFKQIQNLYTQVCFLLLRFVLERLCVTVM
# Procedure, shortened: as §1
# [7] = molecular target: T4, ETV2 (Homo sapiens, UniProt O00321 1-342); conditions: protein: recombinant; tags: N-terminal GST; dsDNA, one strand shown
# T4 sequence: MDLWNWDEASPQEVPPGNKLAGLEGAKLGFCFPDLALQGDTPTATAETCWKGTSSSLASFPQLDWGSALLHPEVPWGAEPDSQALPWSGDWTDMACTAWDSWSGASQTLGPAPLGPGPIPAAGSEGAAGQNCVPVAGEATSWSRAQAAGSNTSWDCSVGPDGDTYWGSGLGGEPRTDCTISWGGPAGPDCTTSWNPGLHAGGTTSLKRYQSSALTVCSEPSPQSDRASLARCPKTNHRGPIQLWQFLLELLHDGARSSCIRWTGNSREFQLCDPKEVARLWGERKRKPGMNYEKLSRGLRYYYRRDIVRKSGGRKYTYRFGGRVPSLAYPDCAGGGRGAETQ
# Procedure, shortened: as §1
# [8] = molecular target: T5, ELF3 (Homo sapiens, UniProt P78545 1-371); conditions: protein: recombinant; tags: N-terminal GST; dsDNA, one strand shown
# T5 sequence: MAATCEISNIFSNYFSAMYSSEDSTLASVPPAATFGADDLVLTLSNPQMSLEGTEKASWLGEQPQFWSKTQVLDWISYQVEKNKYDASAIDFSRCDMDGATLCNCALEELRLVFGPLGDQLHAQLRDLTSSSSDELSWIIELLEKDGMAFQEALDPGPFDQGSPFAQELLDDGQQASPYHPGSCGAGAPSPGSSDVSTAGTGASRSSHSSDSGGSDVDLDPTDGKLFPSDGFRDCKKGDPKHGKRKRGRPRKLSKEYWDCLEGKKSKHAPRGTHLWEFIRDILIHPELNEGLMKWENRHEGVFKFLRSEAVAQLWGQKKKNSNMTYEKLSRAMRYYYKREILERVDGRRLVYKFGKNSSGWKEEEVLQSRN
# Procedure, shortened: as §1
# [9] = molecular target: CRX (Homo sapiens, UniProt O43186 1-299); conditions: protein: recombinant; tags: N-terminal GST; dsDNA, one strand shown
# Procedure, shortened: as §1
# [10] = molecular target: ETV1 (Homo sapiens, UniProt P50549 1-477); conditions: protein: recombinant; tags: N-terminal GST; dsDNA, one strand shown
# Procedure, shortened: as §1
# [11] = molecular target: T6, ERF (Homo sapiens, UniProt P50548 1-548); conditions: protein: recombinant; tags: N-terminal GST; dsDNA, one strand shown
# T6 sequence: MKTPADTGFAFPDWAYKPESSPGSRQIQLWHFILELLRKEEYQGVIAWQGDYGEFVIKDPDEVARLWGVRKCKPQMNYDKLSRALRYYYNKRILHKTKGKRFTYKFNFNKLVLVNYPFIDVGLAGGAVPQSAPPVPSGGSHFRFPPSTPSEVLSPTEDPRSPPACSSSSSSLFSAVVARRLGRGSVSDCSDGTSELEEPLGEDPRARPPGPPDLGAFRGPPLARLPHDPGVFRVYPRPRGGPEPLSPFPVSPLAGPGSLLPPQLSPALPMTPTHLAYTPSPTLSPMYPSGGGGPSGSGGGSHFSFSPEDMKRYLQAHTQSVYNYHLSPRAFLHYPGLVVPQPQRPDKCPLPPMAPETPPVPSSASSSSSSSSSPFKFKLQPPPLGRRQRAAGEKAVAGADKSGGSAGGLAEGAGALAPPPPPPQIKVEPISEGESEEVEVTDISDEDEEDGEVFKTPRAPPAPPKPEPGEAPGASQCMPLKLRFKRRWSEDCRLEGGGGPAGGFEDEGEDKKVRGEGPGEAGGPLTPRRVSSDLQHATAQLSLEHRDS
# Procedure, shortened: as §1
# [12] = molecular target: T7, ETV3L (Homo sapiens, UniProt Q6ZN32 1-361); conditions: protein: recombinant; tags: N-terminal GST; dsDNA, one strand shown
# T7 sequence: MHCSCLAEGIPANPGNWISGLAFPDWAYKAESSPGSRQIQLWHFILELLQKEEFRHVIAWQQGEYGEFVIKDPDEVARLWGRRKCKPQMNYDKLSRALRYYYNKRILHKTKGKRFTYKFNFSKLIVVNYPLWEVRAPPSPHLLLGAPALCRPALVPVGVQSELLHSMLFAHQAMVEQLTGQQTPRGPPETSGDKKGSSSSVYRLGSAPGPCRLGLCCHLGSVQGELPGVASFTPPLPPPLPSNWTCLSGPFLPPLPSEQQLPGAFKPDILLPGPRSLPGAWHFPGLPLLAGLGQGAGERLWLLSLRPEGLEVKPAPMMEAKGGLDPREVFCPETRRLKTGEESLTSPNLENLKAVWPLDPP
# Procedure, shortened: as §1
# [13] = molecular target: T8, ETS2 (Homo sapiens, UniProt P15036 1-469); conditions: protein: recombinant; tags: N-terminal GST; dsDNA, one strand shown
# T8 sequence: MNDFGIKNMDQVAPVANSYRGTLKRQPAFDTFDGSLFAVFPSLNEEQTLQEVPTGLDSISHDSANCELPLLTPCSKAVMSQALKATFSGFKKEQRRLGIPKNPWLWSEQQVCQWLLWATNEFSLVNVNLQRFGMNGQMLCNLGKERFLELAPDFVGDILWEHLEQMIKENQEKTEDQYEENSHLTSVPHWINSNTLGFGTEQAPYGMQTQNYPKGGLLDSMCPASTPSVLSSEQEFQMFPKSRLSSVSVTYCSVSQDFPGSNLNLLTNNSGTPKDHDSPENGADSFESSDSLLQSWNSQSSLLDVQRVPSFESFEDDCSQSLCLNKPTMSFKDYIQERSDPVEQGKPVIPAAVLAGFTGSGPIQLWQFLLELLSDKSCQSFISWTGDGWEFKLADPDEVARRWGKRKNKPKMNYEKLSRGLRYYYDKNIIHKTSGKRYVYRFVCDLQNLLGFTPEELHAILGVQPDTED
# Procedure, shortened: as §1
# [14] = molecular target: T9, SPDEF (Homo sapiens, UniProt O95238 1-335); conditions: protein: recombinant; tags: N-terminal GST; dsDNA, one strand shown
# T9 sequence: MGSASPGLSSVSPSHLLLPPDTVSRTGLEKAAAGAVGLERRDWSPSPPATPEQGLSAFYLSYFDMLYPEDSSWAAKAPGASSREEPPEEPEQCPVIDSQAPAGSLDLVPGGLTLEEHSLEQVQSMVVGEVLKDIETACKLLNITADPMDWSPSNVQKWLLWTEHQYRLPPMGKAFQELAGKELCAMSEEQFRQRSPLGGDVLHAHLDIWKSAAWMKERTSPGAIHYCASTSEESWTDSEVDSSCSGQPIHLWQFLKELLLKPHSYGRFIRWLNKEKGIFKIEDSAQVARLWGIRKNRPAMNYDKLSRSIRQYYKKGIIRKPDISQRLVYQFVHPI
# Procedure, shortened: as §1
# [15] = molecular target: T10, ETV7 (Homo sapiens, UniProt Q9Y603 1-341); conditions: protein: recombinant; tags: N-terminal GST; dsDNA, one strand shown
# T10 sequence: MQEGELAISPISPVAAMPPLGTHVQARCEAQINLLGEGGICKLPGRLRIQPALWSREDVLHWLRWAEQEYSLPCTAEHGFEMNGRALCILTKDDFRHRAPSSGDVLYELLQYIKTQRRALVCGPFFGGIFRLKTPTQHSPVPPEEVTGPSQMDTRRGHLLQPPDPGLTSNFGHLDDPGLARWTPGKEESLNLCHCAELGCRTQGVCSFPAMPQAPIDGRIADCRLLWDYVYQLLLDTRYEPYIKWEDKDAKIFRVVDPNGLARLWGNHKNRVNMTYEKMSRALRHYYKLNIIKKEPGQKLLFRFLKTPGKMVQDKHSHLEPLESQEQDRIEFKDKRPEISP
# Procedure, shortened: as §1
# [16] = molecular target: T11, ELF5 (Homo sapiens, UniProt Q9UKW6-2 1-255); conditions: protein: recombinant; tags: N-terminal GST; dsDNA, one strand shown
# T11 sequence: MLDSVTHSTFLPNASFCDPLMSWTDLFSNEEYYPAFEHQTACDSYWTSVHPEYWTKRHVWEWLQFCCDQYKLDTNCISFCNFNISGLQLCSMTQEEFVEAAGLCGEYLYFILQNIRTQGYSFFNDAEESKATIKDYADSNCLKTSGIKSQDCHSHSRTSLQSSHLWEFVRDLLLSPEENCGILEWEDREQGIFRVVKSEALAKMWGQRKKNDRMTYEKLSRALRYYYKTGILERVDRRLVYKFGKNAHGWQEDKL
# Procedure, shortened: as §1
# [17] = molecular target: T12, ETV3 (Homo sapiens, UniProt P41162-2 1-143); conditions: protein: recombinant; tags: N-terminal GST; dsDNA, one strand shown
# T12 sequence: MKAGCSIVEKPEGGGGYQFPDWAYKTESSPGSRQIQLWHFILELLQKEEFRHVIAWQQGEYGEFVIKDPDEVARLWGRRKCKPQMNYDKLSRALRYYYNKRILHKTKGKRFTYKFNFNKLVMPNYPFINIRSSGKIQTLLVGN
# Procedure, shortened: as §1
# [18] = molecular target: ETV6 (Homo sapiens, UniProt P41212 1-452); conditions: protein: recombinant; tags: N-terminal GST; dsDNA, one strand shown
# Procedure, shortened: as §1
# Sequence of ETV5 (P41161 whole entry): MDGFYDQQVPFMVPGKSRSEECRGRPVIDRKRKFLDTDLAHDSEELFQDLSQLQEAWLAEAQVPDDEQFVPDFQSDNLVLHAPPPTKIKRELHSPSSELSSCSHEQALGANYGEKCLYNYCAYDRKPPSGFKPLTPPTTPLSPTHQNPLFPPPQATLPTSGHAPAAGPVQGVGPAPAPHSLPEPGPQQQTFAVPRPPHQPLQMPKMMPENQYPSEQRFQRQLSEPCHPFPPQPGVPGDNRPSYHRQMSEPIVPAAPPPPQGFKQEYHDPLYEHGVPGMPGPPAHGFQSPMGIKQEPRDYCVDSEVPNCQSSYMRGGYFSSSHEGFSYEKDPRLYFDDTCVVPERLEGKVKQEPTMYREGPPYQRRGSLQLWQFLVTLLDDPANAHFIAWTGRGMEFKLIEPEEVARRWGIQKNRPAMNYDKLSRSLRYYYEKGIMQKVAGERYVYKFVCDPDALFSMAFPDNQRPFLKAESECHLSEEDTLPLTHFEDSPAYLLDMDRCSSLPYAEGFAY
# Sequence of ETV6 (P41212 whole entry): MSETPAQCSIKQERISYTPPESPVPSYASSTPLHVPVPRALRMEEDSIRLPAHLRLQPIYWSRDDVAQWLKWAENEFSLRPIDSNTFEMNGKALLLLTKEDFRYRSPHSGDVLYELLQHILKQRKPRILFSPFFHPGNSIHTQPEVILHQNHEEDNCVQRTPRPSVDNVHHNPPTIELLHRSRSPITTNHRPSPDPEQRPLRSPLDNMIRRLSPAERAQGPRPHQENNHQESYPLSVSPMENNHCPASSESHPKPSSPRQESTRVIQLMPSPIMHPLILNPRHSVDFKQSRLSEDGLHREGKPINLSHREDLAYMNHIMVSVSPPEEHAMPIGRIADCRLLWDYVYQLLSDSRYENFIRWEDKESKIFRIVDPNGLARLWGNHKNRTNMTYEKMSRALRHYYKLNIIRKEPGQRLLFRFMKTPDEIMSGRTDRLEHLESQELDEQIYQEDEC
# Sequence of ELF4 (Q99607 whole entry): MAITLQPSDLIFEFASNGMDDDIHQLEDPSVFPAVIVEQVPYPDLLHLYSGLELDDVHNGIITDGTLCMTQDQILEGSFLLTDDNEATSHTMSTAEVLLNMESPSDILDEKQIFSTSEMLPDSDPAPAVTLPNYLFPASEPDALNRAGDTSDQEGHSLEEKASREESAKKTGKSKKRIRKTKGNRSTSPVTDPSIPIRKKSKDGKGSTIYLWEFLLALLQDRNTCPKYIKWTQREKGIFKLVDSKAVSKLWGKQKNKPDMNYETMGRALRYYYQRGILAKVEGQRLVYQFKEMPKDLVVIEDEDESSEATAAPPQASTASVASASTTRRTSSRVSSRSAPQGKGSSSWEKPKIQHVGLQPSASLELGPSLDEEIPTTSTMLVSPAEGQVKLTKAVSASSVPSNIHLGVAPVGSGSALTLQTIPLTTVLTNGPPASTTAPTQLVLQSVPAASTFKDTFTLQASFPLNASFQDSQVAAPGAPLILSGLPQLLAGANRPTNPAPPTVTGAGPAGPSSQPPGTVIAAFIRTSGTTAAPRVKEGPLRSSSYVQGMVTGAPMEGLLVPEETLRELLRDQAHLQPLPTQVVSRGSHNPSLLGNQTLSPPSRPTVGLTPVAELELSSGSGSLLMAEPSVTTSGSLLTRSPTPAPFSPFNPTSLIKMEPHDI
# Sequence of ETV1 (P50549 whole entry): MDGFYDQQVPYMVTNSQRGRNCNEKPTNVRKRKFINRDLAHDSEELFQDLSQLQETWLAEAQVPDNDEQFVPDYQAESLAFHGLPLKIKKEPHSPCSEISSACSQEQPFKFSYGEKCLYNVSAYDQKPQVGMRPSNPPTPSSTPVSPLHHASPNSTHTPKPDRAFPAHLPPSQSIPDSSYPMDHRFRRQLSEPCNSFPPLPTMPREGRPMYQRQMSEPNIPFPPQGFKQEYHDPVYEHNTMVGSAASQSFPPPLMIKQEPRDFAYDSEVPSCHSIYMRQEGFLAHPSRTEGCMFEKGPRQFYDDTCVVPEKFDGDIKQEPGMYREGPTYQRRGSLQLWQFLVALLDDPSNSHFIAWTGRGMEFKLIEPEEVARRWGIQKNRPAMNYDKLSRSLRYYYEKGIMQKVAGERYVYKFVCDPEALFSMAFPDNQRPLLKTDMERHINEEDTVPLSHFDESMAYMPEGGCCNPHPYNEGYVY
# Sequence of CRX (O43186 whole entry): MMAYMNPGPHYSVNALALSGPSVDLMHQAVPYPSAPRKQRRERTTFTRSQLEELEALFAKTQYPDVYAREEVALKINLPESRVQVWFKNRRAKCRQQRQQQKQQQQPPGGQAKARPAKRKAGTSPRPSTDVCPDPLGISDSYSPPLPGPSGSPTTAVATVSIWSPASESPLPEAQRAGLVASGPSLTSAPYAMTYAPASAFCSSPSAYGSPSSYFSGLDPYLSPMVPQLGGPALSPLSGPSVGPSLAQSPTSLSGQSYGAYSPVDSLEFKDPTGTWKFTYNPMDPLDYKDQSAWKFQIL
# Sequence of HSF1 (Q00613 whole entry): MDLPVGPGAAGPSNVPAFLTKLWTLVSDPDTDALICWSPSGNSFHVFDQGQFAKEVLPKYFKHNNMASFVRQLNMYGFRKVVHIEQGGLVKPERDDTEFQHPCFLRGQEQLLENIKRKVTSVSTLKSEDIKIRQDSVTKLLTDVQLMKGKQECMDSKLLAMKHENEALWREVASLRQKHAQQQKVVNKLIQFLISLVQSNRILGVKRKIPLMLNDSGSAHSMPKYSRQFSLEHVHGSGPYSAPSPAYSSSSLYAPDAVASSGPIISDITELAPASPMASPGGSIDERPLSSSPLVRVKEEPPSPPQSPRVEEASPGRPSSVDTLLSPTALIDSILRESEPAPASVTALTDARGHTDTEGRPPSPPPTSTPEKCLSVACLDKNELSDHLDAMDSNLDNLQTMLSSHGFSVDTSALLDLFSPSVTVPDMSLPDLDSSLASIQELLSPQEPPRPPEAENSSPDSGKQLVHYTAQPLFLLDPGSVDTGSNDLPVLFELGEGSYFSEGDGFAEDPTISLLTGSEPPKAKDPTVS
sequence,measurement,setting,value
TGCGAT,binding signal,[1],"1.08 fold enrichment (6-mer frequency, TF over GST control)"
same,binding signal,[2],"1.1 fold enrichment (6-mer frequency, TF over GST control)"
same,binding signal,[3],"1.23 fold enrichment (6-mer frequency, TF over GST control)"
same,binding signal,[4],"1.3 fold enrichment (6-mer frequency, TF over GST control)"
same,binding signal,[5],"1.2 fold enrichment (6-mer frequency, TF over GST control)"
same,binding signal,[6],"1.2 fold enrichment (6-mer frequency, TF over GST control)"
same,binding signal,[7],"1.17 fold enrichment (6-mer frequency, TF over GST control)"
same,binding signal,[8],"1.03 fold enrichment (6-mer frequency, TF over GST control)"
same,binding signal,[9],"1.43 fold enrichment (6-mer frequency, TF over GST control)"
same,binding signal,[10],"1.06 fold enrichment (6-mer frequency, TF over GST control)"
same,binding signal,[11],"1.24 fold enrichment (6-mer frequency, TF over GST control)"
same,binding signal,[12],"1.27 fold enrichment (6-mer frequency, TF over GST control)"
same,binding signal,[13],"1.14 fold enrichment (6-mer frequency, TF over GST control)"
same,binding signal,[14],"1.15 fold enrichment (6-mer frequency, TF over GST control)"
same,binding signal,[15],"1.23 fold enrichment (6-mer frequency, TF over GST control)"
same,binding signal,[16],"1.11 fold enrichment (6-mer frequency, TF over GST control)"
same,binding signal,[17],"1.23 fold enrichment (6-mer frequency, TF over GST control)"
same,binding signal,[18],"1.16 fold enrichment (6-mer frequency, TF over GST control)"
